PrPC TRFRET: inhibitors of human cell surface prion protein PrPC, primary screen, cell-based, TR-FRET; inhibition, % at 13.8 µM; AID 720596, 2013; Major prion protein (Homo sapiens), P04156; actives 0.43% (n = 370,000); TR-FRET read-out; in the data active means inhibition above about 24%; further: 0% = median of the test wells and 100% = reference compound wells
CCHF vOTU inh-1: CCHFV vOTU protease inhibitors, primary screen, biochemical, Pep-AMC substrate, fluorescence | inhibition, % at 11.5 µM | actives 0.55% (n = 370,000) | Crimean-Congo hemorrhagic fever virus L polyprotein viral ovarian tumor (vOTU) protease … | AID 651958, 2012; further: 0% = vehicle wells with enzyme and 100% = no enzyme wells
PrP 5UTR inh: inhibition of PrP 5' UTR reporter expression | AID 488862, 2010 | actives 0.35% (n = 340,000) | inhibition, % (concentration not given with the values) | cell-based PrP 5' UTR mRNA reporter, plate reader; in the data active means inhibition above about 52%; further: 0 = median of the neutral control wells
SARS 3CLpro inh: SARS-CoV 3CLpro protease inhibitors, primary screen, biochemical, quenched FRET; recombinant SARS-CoV 3CLpro, quenched FRET peptide cleavage; inhibition, % at 6 µM; actives 0.14% (n = 290,000); AID 1706, 2009; in the data active means inhibition above about 12%
CCHF vOTU inh-2: CCHFV vOTU protease inhibitors, confirmation, biochemical, Pep-AMC substrate, fluorescence. shares compounds with CCHF vOTU inh-1. Recombinant CCHFV vOTU. inhibition, % at 11.5 µM. actives 17% (n = 1,900). AID 686976, 2013
Starred values were filed as active, the others as inactive; . = no result given. Shown are actives, neighbours in structure and some others; about 1.3% of the full set was active somewhere. Unless noted, no stated cut-off is given here; in the data, active means inhibition above about 30%; inactive means the rest.

SMILES | PrPC TRFRET | CCHF vOTU inh-1 | PrP 5UTR inh | SARS 3CLpro inh | CCHF vOTU inh-2
Cc1cc(C)cc(OCC(=O)NCC2CCCO2)c1 (stereo unspecified) | -3 | 7 | -4 | 5 | .
CCc1nnc(N/N=C/c2cccs2)n1N | -7 | 89* | -58 | 0 | -3
COC(=O)c1ccccc1NC(=O)COC(=O)C1CCCCC1 | 8 | 32* | -15 | 1 | -8
COc1ccccc1C1/C(=C(\O)c2c(C)nc3c(C)cccn23)C(=O)C(=O)N1CCCN(C)C (stereo unspecified) | . | . | . | -6 | .
O=C1c2ccccc2C(=O)c2[nH]c(=O)[nH]c21 | -20 | 79* | -8 | -1 | 75*
CC(=O)N(C)c1ccc(N=Cc2cc3c(cc2[N+](=O)[O-])OCO3)cc1 | -15 | 34* | -33 | . | 31*
CCCCn1c(N)c(N(CCC(C)C)C(=O)C2=NN(c3ccccc3)C(=O)CC2)c(=O)[nH]c1=O | 9 | 13 | -18 | . | .
COc1ccc(S(=O)(=O)N2CCCC2)cc1NC(=O)c1ccccc1 | 7 | 6 | -27 | -1 | .
O=C(Cc1c[nH]c2ccccc12)Nc1ccc(Nc2cccnc2)c(-c2ccc(-c3ccccc3)cc2F)c1 | -6 | 30* | . | . | -25
COc1ccc(N)c2c1OCCC2=O | -10 | 57* | -13 | -1 | -13
COc1ccc(NS(=O)(=O)c2cc(NC(=O)c3ccc(=O)[nH]n3)ccc2C)cc1 | -7 | 31* | -19 | . | -10
CN1CCc2nc(SCC(=O)Nc3ccc(OC(F)(F)F)cc3)c(C#N)c(-c3cccs3)c2C1 | 0 | 35* | -59 | 2 | -7
Cc1ccc(N2C(=O)[C@@H]3[C@H](C2=O)C2c4ccccc4C=CN2[C@@H]3C(=O)c2ccco2)cc1 (stereo partly specified) | -4 | 78* | 6 | 3 | 101*
CN1N=C(N)c2cn(C3OC(COP(=O)(O)O)C(O)C3O)c3ncnc1c23 (stereo unspecified) | 2 | 32* | 43 | . | 4
O=C1NC(Cc2ccc(O)cc2)c2nc3cc(F)c(F)cc3c(=O)n2-c2cc3ccccc3cc21 (stereo unspecified) | 1 | 30* | . | . | -17
COc1cc2c(=O)n(CCC(=O)NCC3CCCO3)c(=O)n(CC(=O)Nc3ccc(C)cc3)c2cc1OC (stereo unspecified) | -4 | 1 | -20 | -4 | .
CC(=O)N1CCCc2cc(S(=O)(=O)N3CCCC(C(=O)N4CCN(c5ccccc5)CC4)C3)ccc21 (stereo unspecified) | 17 | -4 | -20 | -9 | .
N#Cc1ccc(CN2CCN(C(=O)c3cn(Cc4ccccc4)nc3-c3cccnc3)CC2)cc1 | -1 | 18 | -5 | . | .
CC(NS(=O)(=O)/C=C/c1ccccc1)C(=O)O (stereo unspecified) | 6 | 32* | -1 | 1 | -15
COc1cccc(Oc2ccc(S(=O)(=O)N3CCCC3)cc2[N+](=O)[O-])c1 | -8 | 34* | 7 | 0 | -12
CCCCNC(=S)NCc1ccc2c(c1)cc(C)n2C | 9 | 11 | -37 | 3 | .
CCCCn1c(N)c(N(CC(C)C)C(=O)CSc2nn(-c3ccc(F)cc3)c(=S)s2)c(=O)[nH]c1=O | 3 | 38* | -12 | . | -29
CCOC(=O)c1csc(-n2nc(C)cc2C(F)(F)F)n1 | 8 | 31* | 10 | 3 | 1
CCCCC1=CC2=C(c3ccco3)C(=O)C(C)(OC(=O)c3ccc(OC)cc3)C(=O)C2=CN1CCOC (stereo unspecified) | -1 | 14 | -10 | . | .
COc1cccc(C(NC(C)=O)c2nc(-c3ccc4c(c3)OCO4)cs2)c1 (stereo unspecified) | 10 | 7 | . | . | .
SMILES | PrPC TRFRET | CCHF vOTU inh-1 | PrP 5UTR inh | SARS 3CLpro inh | CCHF vOTU inh-2
Fc1ccccc1Nc1nc(N2CCOCC2)nc(N2CCOCC2)n1 | -2 | 1 | -12 | 3 | .
Cc1sc(-n2c(C)ccc2C)c(C#N)c1C | -2 | -26 | -19 | -1 | .
NS(=O)(=O)c1ccc(Oc2ccc(S(N)(=O)=O)cc2)cc1 | 5 | 1 | -4 | -4 | .
S=C(Nc1ccc2nc(-c3ccccn3)c(-c3ccccn3)nc2c1)N1CCOCC1 | -17 | 36* | -23 | -8 | -58
Cc1ccc(NC(=O)COC(=O)c2ccc([N+](=O)[O-])s2)c(C)c1 | -25 | -1 | -7 | 1 | .
O=C(N/N=C\c1c[nH]c2ccccc12)c1ccc(O)cc1 | -6 | 32* | -48 | -4 | -5
COc1cc(Cl)c(C)cc1NC(=O)CN1C(=O)C2CCCCC2C1=O (stereo unspecified) | -5 | 32* | -10 | . | -14
COc1cc(/C=C2/C(=O)N(c3ccc(C)c(C)c3)N=C2C)cc([N+](=O)[O-])c1O | -8 | -2 | -21 | -13 | .
Cc1ccc(/C=C2\SC(N3CCCC3)=NC2=O)cc1 | -29 | 6 | . | -6 | .
CCOC(=O)N1CCN(C(=O)c2ccc3nc(-c4ccccc4)c(-c4ccccc4)nc3c2)CC1 | -6 | 4 | -16 | 4 | .
CCN(CC)c1ccccc1 | 11 | 1 | -5 | . | .
COc1ccc(NC2=C(NCCO)C(=O)c3ccccc3C2=O)cc1 | -10 | 88* | -75 | 2 | 57*
Cc1nc2ccc(OC(=O)c3ccccc3)cc2s1 | -5 | -12 | -13 | 0 | .
Clc1ccc(Cn2ncc3c(N4CCCCC4)ncnc32)c(Cl)c1 | -4 | 10 | -3 | 1 | .
CCc1ccc(S(=O)(=O)/N=C2\C=C(Nc3cccc(C(=O)O)c3)C(=O)c3ccccc32)cc1 | -24 | 137* | -18 | 6 | 115*
CCCCCCN1C[C@H](n2cc(COC(=O)c3ccccc3)nn2)[C@@H](O)C[C@@H]1c1ccc(C)cc1 | -4 | 37* | . | . | 8
COC(=O)[C@]12C[C@H](CC(=O)NCc3ccc(OC)c(OC)c3)C(=O)N(Cc3ccc4c(c3)OCO4)C1=C[C@H](C(C)(C)C)O[C@@H]2C | -6 | 18 | . | . | .
COc1cc(NC(=O)C(C)C)ccc1NC(=O)c1ccco1 | 0 | 1 | -114 | 2 | .
COc1ccc(CNCCc2ccc3c(c2)OCO3)cc1Br | -3 | 8 | . | 3 | .
Cc1cc(C(=O)OCC(=O)N2CCOCC2)c2ccccc2n1 | 4 | 34* | -2 | 3 | -13
CCOC(=O)C1(Cc2ccccc2)CCCN(CCO)C1 (stereo unspecified) | 2 | -18 | -64 | -4 | .
NC(=S)N/N=C/c1ccc(/C=N/NC(N)=S)cc1 | -11 | 36* | -18 | -1 | 3
CCCC(=O)NC(c1ccc(C(C)C)cc1)c1ccc2cccnc2c1O (stereo unspecified) | 19 | -2 | 26 | 1 | .
CC(C)C(=O)Nc1ccc(C(=O)N/N=C/c2cc(Br)cc(Br)c2O)cc1 | 7 | 32* | -3 | 0 | -3
O=C(O)c1ccc(NC2=C(N3CCOCC3)C(=O)c3ccccc3C2=O)cc1 | -7 | 57* | 0 | 1 | 23
